The text below walks through data of PubChem BioAssay (NCATS).

Results filed as inconclusive are left out. Active and inactive are the calls of the source. Unless noted, calls follow the shape of the dose curve; as a rule, active = well fitted curve in the direction sought with a large enough effect; inconclusive = small, poorly fitted or top-dose-only effect, or another doubt; inactive = no such curve, though single readings can be large; an effect the other way counts as inactive or inconclusive.

For experiment [1], the target named is Cytochrome P450 1A2 (Homo sapiens) (UniProt P05177). Briefly: p450-cyp1a2 (AID 410; calls by dose curve;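 also: -100% = full effect of reference inhibitor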). The procedure, abridged: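 Luminescent demethylation readout: Luciferin-ME (100uM, equal to Km) turned over by 20nM CYP1A2 for 60 min at room temperature after NADPH regeneration addition, following 10 min compound preincubation. Normalization used 57 uM furafylline as full inhibition.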

The target of experiment [2] is Glucocorticoid receptor (Homo sapiens) (UniProt P04150). The experiment can be described thus: GR-GFP Redistribution (AID 450;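 active = compounds whose dose series gives a full or clear partial fitted curve of increased nuclear translocation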; also: potency is read from the fitted curve at half-maximal effect). The conditions noted are these: U2OS GR-GFP nuclear translocation, laser cytometry, 2 h.
Experiment [3] has the same target. The experiment can be described thus: GR-EFC Redistribution (AID 451; calls by dose curve; also: potency is read from the fitted curve at half-maximal effect). The conditions noted are these: CHO-K1 GR-EFC translocation, beta-gal luminescence, 2 h. In a few lines: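 CHO-K1 cells stably expressing nuclear-localized β-gal enzyme acceptor and GR fused C-terminally to the enzyme donor fragment; ligand-driven nuclear translocation restores β-gal by complementation. Compounds titrated up to 46 uM final, 2 h at 37 °C; luminescence read.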

Experiment [4] has as its target Mitogen-activated protein kinase 10 (Mus musculus) (UniProt Q61831). Briefly: JNK3 AlphaScreen Assay (AID 530; active = well fitted curve in either direction with a large enough effect, not every such curve was filed as active;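 also: kinase came from lysate of stimulated human HepG2 cells; signal reports phosphorylation of biotinylated GST-cJun 1-79 at Ser73 with 10 µM ATP; % is scaled to controls: 0 for no effect and ±100 for the full control effect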). In a few lines: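 Phosphorylation of biotinylated GST-cJun(1-79) at Ser73 is measured by AlphaScreen proximity luminescence. Enzyme is JNK3 in HepG2 lysates activated with interleukin-1beta and tumor necrosis factor alpha; ATP is 10 uM final.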
(Alpha assays give light when donor and acceptor beads are brought close together.)

Experiment [5] concerns the target 3',5'-cyclic-AMP phosphodiesterase 4B (Homo sapiens) (UniProt Q07343). The experiment can be described thus: qHTS Assay for Inhibitors of PDE-IV (AID 607; active = well fitted activation curve with a large enough effect in the main read-out, with a control signal flat, not every such curve was filed as active; also: % of control where 0% means no effect). The procedure, abridged:
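HEK293 ACTOne cells with CNG channel (1000/well), endogenous PDE4; membrane potential dye, compounds up to 22.9 uM final. Fluorescence Ex 535/Em 590; RO 20-1724 (100 uM final) as reference.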
Background: qHTS replaces the single test concentration by a dilution series.

Experiment [6] can be described thus: qHTS Assay for Lipid Storage Modulators (AID 1519; calls by dose curve). As to conditions: Drosophila S3 cells, BODIPY lipid droplet/cell ratio, laser cytometry, cells loaded with oleic acid; for activity change, negative = inhibition: at 57.5 µM (top of the series). The procedure, abridged: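 Cells seeded at 5,000 per well were treated with compounds over a concentration series and loaded with oleic acid (400 uM, as added). Lipid droplet fluorescence (488 nm excitation, 500-530 nm channel) was read by laser-scanning cytometry and normalized to 20 uM Triacsin C.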

Experiment [7] concerns the target Ubiquitin carboxyl-terminal hydrolase 1 (Homo sapiens) (UniProt O94782). Briefly: Inhibitors of USP1/UAF1: Pilot qHTS (AID 504865).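 Also: rhodamine fluorescence freed from ubiquitin-rhodamine substrate followed over time; top concentration of the series differs between compounds; % is scaled to controls: 0 for no effect and ±100 for the full control effect; nearly all actives have a fitted effect of over 35% in size.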 In a few lines: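 Enzyme-free wells gave the negative control, while test wells held 1nM USP1/UAF1 preincubated with compound for 15 min at room temperature. Ub-Rho at 150nM final started the reaction, and fluorescence at 480/540 nm was recorded kinetically.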

In experiment [8] the target is DNA dC->dU-editing enzyme APOBEC-3G (Homo sapiens) (UniProt Q9HC16). Briefly: qHTS for inhibitors of Vif-A3G interactions: Validation (AID 588379). Also: 0% is about no effect. The procedure, abridged:
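Yellow fluorescence (Ex 488, Em 500-530) of Vif-coexpressing HeLa A3G-eYFP cells, scanned by Acumen cytometer, reports blocked A3G degradation. Cells plated at 700/well overnight at 37 deg C before compound addition, then a further overnight compound incubation at 37 deg C.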

Experiment [9] concerns Zika virus NS2B-NS3 protease. The experiment can be described thus: Primary screen GU AMC qHTS for Zika virus inhibitors (AID 1347154).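 Also: 0% = no-inhibitor control and -100% = no-enzyme control; nearly all actives have a fitted effect of over 70% in size.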 The procedure, abridged:
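Unlinked Zika NS2B hydrophilic domain/NS3 protease domain noncovalent complex (25 nM final) in 10 mM Tris-HCl pH 8.0, 0.01% Tween 20, with AMC peptide substrate. Fluorescence (ex 340, em 450 nm) change over 15 min, room temperature; percent inhibition fitted to 4-parameter Hill equation.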

Experiment [10] is described as follows: NCATS anti-infectives library activity on HEK293 viability as a counter-qHTS vs the C. elegans viability qHTS (AID 1745854). Also: % is scaled to controls: 0 for no effect and ±100 for the full control effect. In a few lines: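 Cytotoxicity counter-screen to a worm viability qHTS: CellTiter-Glo luminescence read 10 min after reagent addition. Compounds (final up to 41.7 uM, a 1:5 dilution series) incubated 24 hr at 37C with 1,500 HEK293 cells per well; digitonin control.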

A short description of experiment [11]: AP1 Signaling Pathway (AID 357; active = well fitted curve in either direction with a large enough effect, not every such curve was filed as active;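 also: ME-180 reporter cells stimulated with EGF at its EC50 level; % is scaled to controls: 0 for no effect and ±100 for the full control effect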). The conditions noted are these: ME-180 AP-1-bla reporter, EGF-induced, beta-lactamase ratio, 5 h; at 38 µM (top of the series). The procedure, abridged: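 A ratiometric CCF4 readout (405 nm excitation; 460 and 530 nm emission) quantified AP-1-driven beta-lactamase in ME-180 cells after 5 h with compound and EC50 EGF; AC50 values were derived for activators and inhibitors.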

A short description of experiment [12]: NFAT Signaling Pathway (AID 444; active = well fitted curve in either direction with a large enough effect, not every such curve was filed as active;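 also: carbachol stimulus at about its EC50 of 1 µM final; % is scaled to controls: 0 for no effect and ±100 for the full control effect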). The conditions noted are these: Jurkat NFAT-bla M1, carbachol, beta-lactamase ratio, 5 h; at 38 µM (top of the series). In a few lines: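 Jurkat cells carrying an NFAT-driven β-lactamase reporter and co-transfected muscarinic M1 receptor were treated with compound plus carbachol (1 uM final, an EC50 level) for 5 h at 37 °C. CCF4 loading followed for 1 h at RT; 460/530 nm ratio gave %activity.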

Experiment [13] in a line: Stat Signaling Pathway (AID 446; active = well fitted curve in either direction with a large enough effect, not every such curve was filed as active). As to conditions: ME-180 (cervical carcinoma) SIE beta-lactamase reporter, IL-6 stimulated, 5 h; at 38 µM (top of the series). The procedure, abridged: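 Normalization used AC90 stimulation (300 pM IL-6) and AC90 inhibition (125 nM pan-JAK inhibitor at 40 pM IL-6). The underlying signal is SIE-driven beta-lactamase in ME-180 cells after 5 h IL-6 exposure with compound.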

Experiment [14] concerns the target Guanine nucleotide-binding protein G(i) subunit alpha-1 (Homo sapiens) (UniProt P63096). Briefly: qHTS Assay for Inhibitors of RGS12 GoLoco Motif Activity (Green Fluorophore) (AID 879).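 Also: 0% = labeled peptide with Gαi1 and full inhibition = labeled peptide alone without protein; negative values mean loss of peptide binding seen as reduced polarization.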 In a few lines:
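A drop in FITC polarization marked displacement of the FITC-tagged RGS12 GoLoco peptide (10 nM) from Gαi1 (50 nM). Compounds were incubated 10 min at room temperature in Tris pH 7.5 buffer containing 150 mM NaCl, 0.1 mM GDP and 0.05% NP40; unlabeled peptide titration served as control.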

Experiment [15] addresses Cytochrome P450 2C9 (Homo sapiens) (UniProt P11712). Briefly: qHTS Assay for Inhibitors and Substrates of Cytochrome P450 2C9 (AID 883). Also: % is scaled to controls: 0 for no effect and ±100 for the full control effect; nearly all actives have a fitted effect of over 60% in size. The procedure, abridged: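 CYP2C9 deoxyluciferin hydroxylation, 37C, 60 min with NADPH regeneration; 10nM enzyme, 100uM Luciferin-H (KM). Glo detection reagent stopped reaction; luminescence normalized to sulphaphenazole (57uM) full inhibition.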

In experiment [16] the target is Cytochrome P450 2D6 (Homo sapiens) (UniProt P10635). The experiment can be described thus: qHTS Assay for Inhibitors and Substrates of Cytochrome P450 2D6 (AID 891). Also: potency is read from the fitted curve at half-maximal effect; nearly all actives have a fitted effect of over 60% in size. In a few lines: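 Luminescent read-out of luciferin formed by 5 nM human CYP2D6 demethylating 30 uM Luciferin-ME EGE (Km level) over 60 min at room temperature after NADPH regeneration addition. Data normalized to full inhibition by 1.43 uM quinidine.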

The target of experiment [17] is Muscarinic acetylcholine receptor M1 (Rattus norvegicus) (UniProt P08482). Briefly: qHTS Assay for Antagonists of Acetylcholine Muscarinic M1 Receptor: Measurement of IP-One Response (AID 944). Also: nearly all actives have a fitted effect of over 75% in size. The procedure, abridged: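 IP1 accumulation measured via TR-FRET between d2-IP1 and Eu-cryptate anti-IP1 antibody after carbachol (200 nM, EC80) stimulation for 30 min; rat M1-transfected CHO cells received compound 10 min before agonist.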

Experiment [18] has as its target Pyruvate kinase (Leishmania mexicana) (UniProt Q27686). The experiment can be described thus: qHTS Validation Assay for Inhibitors of Leishmania Mexicana Pyruvate Kinase (AID 945).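 Also: 0% = DMSO only neutral control wells.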 The procedure, abridged: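 Purified LmPYK (E451W mutant, 0.2 nM) was incubated 1 h at room temperature with 0.5 mM PEP and 0.1 mM ADP in 50 mM imidazole pH 7.2, 50 mM KCl, 7 mM MgCl2; ATP formed was read by PKLight luminescence, normalized to DMSO wells.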

For experiment [19], the target named is Pyruvate kinase PKM (Homo sapiens) (UniProt P14618). Briefly: qHTS Assay for Activators of Human Muscle Pyruvate Kinase (AID 954; active = well fitted curve in the direction sought with a large enough effect, not every such curve was filed as active;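 also: 0% = uninhibited enzyme and -100% = no enzyme or full thiadiazolimine inhibition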). The procedure, abridged:
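Compound pinned into substrate mix (0.5 mM PEP, 0.1 mM ADP), then 0.1 nM PKM2 added; 1 h, RT. Stop/detection luciferase reagent added, luminescence read. Normalized to no-inhibition and no-enzyme or reference-inhibitor controls.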

Experiment [20] addresses Alpha-galactosidase A (Homo sapiens) (UniProt P06280). The experiment can be described thus: Counterscreen for Glucocerebrosidase Inhibitors: qHTS Assay for Human alpha-Galactosidase at pH 4.5 (AID 992). Also: 0% is about no effect. The procedure, abridged:
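Steps: enzyme (2 nM final), then compound across 0.7 nM to 77 uM, then 80 uM fluorogenic galactopyranoside substrate; incubate 20 min at room temperature; quench at pH 10; measure fluorescence at 365/440 nm.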
(In general: A counterscreen serves to expose hits that act by an unwanted route or on another target.)

For experiment [21], the target named is alpha-glucosidase (Oryza sativa, rice) (UniProt Q653V4). The experiment can be described thus: Counterscreen for Glucocerebrosidase Inhibitors: qHTS Assay for Rice alpha-Glucosidase at pH 5.0 (AID 997).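 Also: 0% = full activity with enzyme and -100% = basal without enzyme.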 The procedure, abridged:
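Endpoint fluorogenic assay at pH 5.0: compounds (0.7 nM to 77 uM) titrated against 4 nM rice enzyme and 400 uM 4-MU-alpha-glucoside for 20 min at room temperature; NaOH/glycine stop, read ex 365/em 440 nm, Hill-fitted AC50.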

[22] abbreviates: measured here: cell count channel max response.
[23] abbreviates: measured here: lipid channel max response.

Chain of Glucocorticoid receptor (Homo sapiens) (P04150 whole entry, looked up, the tested form may be a part): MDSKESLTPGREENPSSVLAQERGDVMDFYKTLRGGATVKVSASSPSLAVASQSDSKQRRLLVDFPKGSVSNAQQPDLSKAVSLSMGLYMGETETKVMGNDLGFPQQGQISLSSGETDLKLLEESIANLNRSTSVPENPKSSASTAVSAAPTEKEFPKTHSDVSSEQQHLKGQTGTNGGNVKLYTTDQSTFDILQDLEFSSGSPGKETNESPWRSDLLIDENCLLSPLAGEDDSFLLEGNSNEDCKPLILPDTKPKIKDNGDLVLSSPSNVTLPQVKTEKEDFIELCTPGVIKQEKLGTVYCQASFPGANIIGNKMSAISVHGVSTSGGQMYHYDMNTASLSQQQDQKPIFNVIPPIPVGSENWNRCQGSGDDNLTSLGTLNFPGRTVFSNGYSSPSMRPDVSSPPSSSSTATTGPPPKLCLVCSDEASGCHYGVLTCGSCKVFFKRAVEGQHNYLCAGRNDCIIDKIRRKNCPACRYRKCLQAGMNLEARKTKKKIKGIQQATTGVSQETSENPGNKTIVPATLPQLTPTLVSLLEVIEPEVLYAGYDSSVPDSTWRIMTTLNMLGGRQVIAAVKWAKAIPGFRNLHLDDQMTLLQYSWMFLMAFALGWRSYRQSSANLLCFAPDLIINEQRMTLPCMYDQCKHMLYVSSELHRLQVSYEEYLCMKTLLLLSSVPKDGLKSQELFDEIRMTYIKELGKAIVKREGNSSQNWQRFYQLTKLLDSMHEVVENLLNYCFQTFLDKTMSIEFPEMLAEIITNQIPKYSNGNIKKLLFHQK
Chain of DNA dC->dU-editing enzyme APOBEC-3G (Homo sapiens) (Q9HC16 whole entry, looked up): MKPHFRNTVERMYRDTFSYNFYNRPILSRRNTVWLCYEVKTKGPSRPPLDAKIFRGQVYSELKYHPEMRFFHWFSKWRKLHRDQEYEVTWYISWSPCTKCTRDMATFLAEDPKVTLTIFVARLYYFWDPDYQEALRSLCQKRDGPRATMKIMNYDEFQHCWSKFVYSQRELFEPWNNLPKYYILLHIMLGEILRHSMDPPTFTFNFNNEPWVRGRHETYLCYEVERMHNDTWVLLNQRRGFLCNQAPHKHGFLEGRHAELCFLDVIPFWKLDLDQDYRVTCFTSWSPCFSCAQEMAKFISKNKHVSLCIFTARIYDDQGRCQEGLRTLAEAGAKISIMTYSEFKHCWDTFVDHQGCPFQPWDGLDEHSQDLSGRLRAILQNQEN
Chain of Cytochrome P450 1A2 (Homo sapiens) (P05177 whole entry, looked up): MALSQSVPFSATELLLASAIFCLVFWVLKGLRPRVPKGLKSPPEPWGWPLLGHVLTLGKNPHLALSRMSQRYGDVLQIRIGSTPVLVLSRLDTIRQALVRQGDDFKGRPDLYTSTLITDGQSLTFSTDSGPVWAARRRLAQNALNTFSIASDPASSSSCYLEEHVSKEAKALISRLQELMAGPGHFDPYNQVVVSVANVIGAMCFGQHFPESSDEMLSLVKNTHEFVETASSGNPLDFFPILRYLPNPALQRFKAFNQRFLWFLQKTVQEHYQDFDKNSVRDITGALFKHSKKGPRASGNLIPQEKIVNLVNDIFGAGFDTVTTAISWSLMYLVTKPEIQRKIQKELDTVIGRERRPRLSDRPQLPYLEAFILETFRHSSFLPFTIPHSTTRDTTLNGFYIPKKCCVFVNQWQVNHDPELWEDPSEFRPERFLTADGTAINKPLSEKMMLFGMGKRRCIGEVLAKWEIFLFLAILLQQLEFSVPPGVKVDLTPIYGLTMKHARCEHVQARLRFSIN
Chain of 3',5'-cyclic-AMP phosphodiesterase 4B (Homo sapiens) (Q07343 whole entry, looked up): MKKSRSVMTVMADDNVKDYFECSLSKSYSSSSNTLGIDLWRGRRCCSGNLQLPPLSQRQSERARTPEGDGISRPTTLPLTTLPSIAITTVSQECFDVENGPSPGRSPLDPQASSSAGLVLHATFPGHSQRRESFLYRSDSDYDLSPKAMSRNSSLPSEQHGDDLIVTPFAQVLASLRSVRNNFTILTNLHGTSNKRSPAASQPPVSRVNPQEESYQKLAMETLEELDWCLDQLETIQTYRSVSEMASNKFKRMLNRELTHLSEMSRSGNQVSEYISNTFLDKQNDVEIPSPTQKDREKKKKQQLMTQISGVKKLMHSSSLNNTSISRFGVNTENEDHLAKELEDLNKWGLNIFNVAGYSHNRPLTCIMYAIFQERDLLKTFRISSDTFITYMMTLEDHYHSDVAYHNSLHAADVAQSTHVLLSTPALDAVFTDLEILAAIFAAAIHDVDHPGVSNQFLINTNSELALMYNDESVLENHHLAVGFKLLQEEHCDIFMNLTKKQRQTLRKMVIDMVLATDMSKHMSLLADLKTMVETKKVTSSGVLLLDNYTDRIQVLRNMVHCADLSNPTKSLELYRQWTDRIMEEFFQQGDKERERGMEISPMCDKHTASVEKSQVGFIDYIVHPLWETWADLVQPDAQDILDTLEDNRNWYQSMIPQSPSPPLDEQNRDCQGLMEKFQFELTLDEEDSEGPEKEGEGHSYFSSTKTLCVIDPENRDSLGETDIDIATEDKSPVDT
Chain of Pyruvate kinase (Leishmania mexicana) (Q27686 2-499 E452W): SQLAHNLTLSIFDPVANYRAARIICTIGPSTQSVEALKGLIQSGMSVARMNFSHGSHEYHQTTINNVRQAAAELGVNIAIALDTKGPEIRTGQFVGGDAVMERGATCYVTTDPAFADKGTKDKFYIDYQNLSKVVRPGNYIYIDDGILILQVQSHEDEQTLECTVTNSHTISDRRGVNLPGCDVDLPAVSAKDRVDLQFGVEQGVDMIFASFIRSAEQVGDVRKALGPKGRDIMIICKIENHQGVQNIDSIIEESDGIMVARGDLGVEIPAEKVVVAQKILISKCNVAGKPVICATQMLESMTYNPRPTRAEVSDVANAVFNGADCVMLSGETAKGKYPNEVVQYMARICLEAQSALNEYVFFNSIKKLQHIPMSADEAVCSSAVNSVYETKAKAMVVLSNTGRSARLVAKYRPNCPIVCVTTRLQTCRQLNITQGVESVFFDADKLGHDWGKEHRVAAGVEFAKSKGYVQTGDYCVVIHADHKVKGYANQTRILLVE
Chain of Guanine nucleotide-binding protein G(i) subunit alpha-1 (Homo sapiens) (P63096 whole entry, looked up): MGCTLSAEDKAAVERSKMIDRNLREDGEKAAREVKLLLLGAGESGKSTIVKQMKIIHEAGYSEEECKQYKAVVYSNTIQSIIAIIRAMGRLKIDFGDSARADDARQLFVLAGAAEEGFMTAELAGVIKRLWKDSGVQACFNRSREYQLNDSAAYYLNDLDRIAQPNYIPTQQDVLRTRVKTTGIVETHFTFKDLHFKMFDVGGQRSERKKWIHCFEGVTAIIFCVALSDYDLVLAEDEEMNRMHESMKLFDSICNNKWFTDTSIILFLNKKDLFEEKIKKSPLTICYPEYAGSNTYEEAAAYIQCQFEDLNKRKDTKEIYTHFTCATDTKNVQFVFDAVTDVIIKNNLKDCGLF
Chain of Cytochrome P450 2D6 (Homo sapiens) (P10635 whole entry, looked up): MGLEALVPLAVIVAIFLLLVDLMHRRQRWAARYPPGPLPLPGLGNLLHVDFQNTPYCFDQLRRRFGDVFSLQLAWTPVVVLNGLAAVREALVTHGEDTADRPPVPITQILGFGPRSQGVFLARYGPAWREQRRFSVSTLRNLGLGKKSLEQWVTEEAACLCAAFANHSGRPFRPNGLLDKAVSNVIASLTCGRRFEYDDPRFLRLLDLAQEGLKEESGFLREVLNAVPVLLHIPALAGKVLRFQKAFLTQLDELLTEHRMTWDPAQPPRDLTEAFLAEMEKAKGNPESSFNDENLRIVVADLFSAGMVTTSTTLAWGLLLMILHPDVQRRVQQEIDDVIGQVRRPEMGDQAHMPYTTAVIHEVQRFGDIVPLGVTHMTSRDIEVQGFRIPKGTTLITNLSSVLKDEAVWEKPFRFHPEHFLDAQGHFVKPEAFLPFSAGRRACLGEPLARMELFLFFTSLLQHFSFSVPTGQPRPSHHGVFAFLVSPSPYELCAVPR
Chain of Muscarinic acetylcholine receptor M1 (Rattus norvegicus) (P08482 whole entry, looked up): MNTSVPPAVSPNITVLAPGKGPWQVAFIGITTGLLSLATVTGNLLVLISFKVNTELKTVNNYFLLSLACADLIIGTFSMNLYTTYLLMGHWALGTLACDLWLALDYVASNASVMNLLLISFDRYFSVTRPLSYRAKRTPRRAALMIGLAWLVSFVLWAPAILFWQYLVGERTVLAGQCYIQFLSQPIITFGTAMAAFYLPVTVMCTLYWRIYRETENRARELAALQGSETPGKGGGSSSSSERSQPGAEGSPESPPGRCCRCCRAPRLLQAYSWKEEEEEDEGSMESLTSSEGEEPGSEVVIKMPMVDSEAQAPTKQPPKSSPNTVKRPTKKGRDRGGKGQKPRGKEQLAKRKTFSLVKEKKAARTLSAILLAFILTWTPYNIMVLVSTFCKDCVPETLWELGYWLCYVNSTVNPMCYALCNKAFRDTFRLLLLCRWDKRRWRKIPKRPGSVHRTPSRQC
Chain of Cytochrome P450 2C9 (Homo sapiens) (P11712 whole entry, looked up): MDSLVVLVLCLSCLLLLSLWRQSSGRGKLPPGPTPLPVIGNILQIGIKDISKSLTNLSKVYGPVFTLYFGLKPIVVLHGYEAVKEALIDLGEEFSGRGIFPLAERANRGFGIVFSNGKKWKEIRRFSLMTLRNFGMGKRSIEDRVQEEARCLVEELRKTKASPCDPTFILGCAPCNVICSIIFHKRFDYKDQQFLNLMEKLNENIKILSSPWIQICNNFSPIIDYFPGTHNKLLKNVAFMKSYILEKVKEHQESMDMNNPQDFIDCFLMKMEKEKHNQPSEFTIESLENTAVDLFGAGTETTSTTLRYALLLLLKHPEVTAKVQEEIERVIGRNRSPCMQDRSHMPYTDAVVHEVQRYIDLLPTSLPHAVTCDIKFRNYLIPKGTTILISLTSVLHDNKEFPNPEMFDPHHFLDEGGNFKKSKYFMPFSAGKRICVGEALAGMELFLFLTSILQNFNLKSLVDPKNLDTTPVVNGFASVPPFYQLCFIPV

As for `OC[C@H]1NC[C@H](O)[C@@H](O)[C@H]1O`, the Potency entry in [1], in [4], in [5], in [7], in experiment [8] and in [9] was “inactive” in each case. For the same molecule, the Potency in experiment [2] and in [3] was > 46 µM (inactive) throughout. The activity change, negative = inhibition in [6] is -0.744% (inactive). The max response in experiment [6] (setting [22]) is 30%; in [6] (setting [23]), 27.8%. Further, the result in [10] was inactive.
As to `CO[C@]1(C2=NCCN2)COc2ccccc2O1`, the activity change, negative = inhibition in [11] is -14% (inactive); in experiment [12], -11% (inactive); in experiment [6], 1.12% (inactive). For the same molecule, the Potency result in experiment [1], in experiment [4], in experiment [5], in experiment [15], in experiment [17] and in experiment [18] was “inactive” in each case. Also, the Potency result in experiment [8] and in [9] was “inactive” throughout. Besides, in experiment [13], the activity, negative = inhibition was 13.6% (inactive). The figures for the Potency in experiment [2], in [3] and in experiment [16] were > 46 µM (inactive), > 46 µM (inactive) and 0.794 µM (active), respectively. Also, the call in experiment [14], in experiment [19], in experiment [20] and in experiment [21] was inactive. Further, the values for the max response in experiment [6] (setting [22]) and in [6] (setting [23]) were 8.44% and 10.7%, respectively.
